# Test results published in PubChem BioAssay (Tox21).
# The source made the active and inactive calls. Calls come from the whole dose curve; as a rule, active = well fitted curve in the direction sought with a large enough effect in the repeat runs; inconclusive = weak or mixed curves; inactive = flat fitted curve, though single readings scatter.
# Experiment: qHTS assay to test for compound auto fluorescence at 590 nm (red) in HEK293 cell free culture (AID 720683)
# Settings: cell-free medium autofluorescence, Ex540/Em590 red; series mostly up to 91.3 µM
# Description: U.S. Tox21 Program National Center for Advancing Translational Sciences [NCATS] NIH Chemical Genomics Center [NCGC] U.S. Environmental Protection Agency [EPA] National Institutes of Environmental Health Sciences [NIEHS] National Toxicology Program [NTP] U.S. Food and Drug Administration [FDA] Tox21 Assay Overview: Compound auto fluorescence often interferes with screening of the compound library against various biological targets and signaling pathways. Some of these compounds may have fluorophoric properties. Such properties may interfere with the assay outputs resulting in false positives and/or negatives. To decrease such complications and ensure the compound activities are relevant in terms of biological response, the Tox21 10K compound library was screened for auto fluorescence. From the fluorophores used as reporter signals in our screening assays, the auto fluorescence equivalencies of compounds against three fluorophores have been evaluated: Triamterene, Fluorescein and Rose Bengal sodium for blue, green and red fluorescence, respectively. The fluorescence intensities were measured using Excitation/Emission wavelengths at 405/460nm, 485/535nm and 540/590nm for blue, green and red labels, respectively. This assay includes the red fluorescence data.
# Tox21 Assay Protocol Summary: 5 uL of culture medium (DMEM containing 10% FBS) per well was dispensed into black wall/clear bottom 1536-well plates using a Multidrop Combi Dispenser (ThermoFisher Scientific, Waltham, MA). After 23 nL compound or DMSO vehicle was transferred into assay plate by a pintool work station (Kalypsys, San Diego, CA), fluorescence intensities in the assay plates were measured by an Envision (PerkinElmer, Shelton, CT) plate reader using three labels for measuring blue, green and red fluorescence at […] 460, 535 and 590nm respectively.
row,Compound,outcome
1,N#Cc1cc(Br)c(O)c(Br)c1,inactive
2,Cc1cc(Cl)ccc1OCCCC(=O)O,inactive
3,CCc1cccc(CC)c1N(COC)C(=O)CCl,inactive
4,CCN(N=O)C(N)=O,inactive
5,Oc1c(Cl)c(Cl)c(Cl)c(Cl)c1Cl,inactive
6,Nc1ccc(-c2ccccc2)cc1,inactive
7,CCCCCCCCCCCOC(=O)c1ccccc1C(=O)OCCCCCCCCCCC,inactive
8,CCCCN(CC)c1c([N+](=O)[O-])cc(C(F)(F)F)cc1[N+](=O)[O-],inactive
9,CCOC(=S)S,inactive
10,C#CCOS(=O)OC1CCCCC1Oc1ccc(C(C)(C)C)cc1 (stereo not given),inactive
11,CCN(CC)C(=O)/C(Cl)=C(\C)OP(=O)(OC)OC,inactive
12,CC(O)CCO (stereo not given),inactive
13,Cc1ccc(N)c(N)c1,inactive
14,CCCCNC(=O)n1c(NC(=O)OC)nc2ccccc21,inactive
15,CN(C)C(=O)Nc1ccc(Cl)cc1,inactive
16,CCC(CC)Nc1c([N+](=O)[O-])cc(C)c(C)c1[N+](=O)[O-],inactive
17,O=C(O)CC[N+](=O)[O-],inactive
18,COP(=S)(OC)Oc1cc(Cl)c(Cl)cc1Cl,inactive
19,CCOc1cc(Oc2ccc(C(F)(F)F)cc2Cl)ccc1[N+](=O)[O-],inactive
20,Oc1cc(Cl)ccc1Cl,inactive

row,Compound,outcome
1,C=CCc1ccc(OC)cc1,inactive
2,Cc1cc(C)cc(C)c1,inactive
3,CC(C)C(=O)OCC(C)(C)C(OC(=O)C(C)C)C(C)C (stereo not given),inactive
4,CC(C)Oc1cc(-n2nc(C(C)(C)C)oc2=O)c(Cl)cc1Cl,inactive
5,Oc1cc(Cl)c(Cl)cc1Cl,inactive
6,CCOP(=S)(OCC)O/N=C(\C#N)c1ccccc1,inactive
7,NNC(=S)NN,inactive
8,O=[N+]([O-])c1cccc2ccccc12,inactive
9,C[C@]12CCC(=O)C(O)=C1CC[C@@H]1[C@@H]2CC[C@]2(C)C(=O)CC[C@@H]12,inactive
10,Nc1ccncc1,inactive
11,NC(=S)Nc1ccccc1,inactive
12,O=[N+]([O-])c1c(Cl)c(Cl)c(Cl)c(Cl)c1Cl,inactive
13,N[C@@H](Cc1ccc(N(CCCl)CCCl)cc1)C(=O)O,inactive
14,c1nc[nH]n1,inactive
15,CCCCC(CC)COC(=O)c1ccc(C(=O)OCC(CC)CCCC)c(C(=O)OCC(CC)CCCC)c1 (stereo not given),inactive
16,CCCCCc1cc(O)cc(O)c1,inactive
17,COc1ccc(C(CN(C)C)C2(O)CCCCC2)cc1 (stereo not given),inactive
18,CCCCC(CC)COC(=O)Cl (stereo not given),inactive
19,COc1ccc(C=O)cc1,inactive
20,CNC(=O)Oc1cccc2c1OC(C)(C)O2,inactive
